About 410 targets per protein were measured; listed, in parts, are those with the strongest signals and a random draw of the rest.
Tests used:
Assay in all cases: glycan array binding signal (z-score within array); higher = stronger binding
Conditions in all cases: glycan notation: IUPAC condensed, linker removed
[1] = target: Fuc(a1-2)Gal(b1-3)GalNAc(a1-3)[Fuc(a1-2)]Gal(b1-4)GlcNAc
Outline: (§1)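 Arrays were curated from the Consortium for Functional Glycomics database, 3228 in total, and kept only where the protein sequence was available. Binding is expressed as a within-array Z-score. This score was averaged across arrays of the same protein sequence at different concentrations or buffers and across linkers, and negative values can be read as non-binding.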

Fuc(a1-2)Gal(b1-3)GlcNAc = target: Fuc(a1-2)Gal(b1-3)GlcNAc
Outline: as §1

[2] = target: Fuc(a1-2)Gal(b1-3)GlcNAc(b1-2)Man(a1-3)[Fuc(a1-2)Gal(b1-3)GlcNAc(b1-2)Man(a1-6)]Man(b1-4)GlcNAc(b1-4)GlcNAc
Outline: as §1

[3] = target: Fuc(a1-2)Gal(b1-3)GlcNAc(b1-3)[Gal(b1-4)GlcNAc(b1-6)]Gal(b1-4)Glc
Outline: as §1

[4] = target: Fuc(a1-2)Gal(b1-3)GlcNAc6S
Outline: as §1

[5] = target: Fuc(a1-2)Gal(b1-4)GlcNAc(b1-2)Man(a1-3)[Fuc(a1-2)Gal(b1-4)GlcNAc(b1-2)Man(a1-6)]Man(b1-4)GlcNAc(b1-4)GlcNAc
Outline: as §1

[6] = target: Fuc(a1-2)[Gal(a1-3)]Gal(b1-3)GlcNAc(b1-3)GalNAc
Outline: as §1

[7] = target: Fuc(a1-2)[Gal(a1-3)]Gal(b1-4)GlcNAc(b1-2)Man(a1-3)[Fuc(a1-2)[Gal(a1-3)]Gal(b1-4)GlcNAc(b1-2)Man(a1-6)]Man(b1-4)GlcNAc(b1-4)GlcNAc
Outline: as §1

[8] = target: Fuc(a1-2)[GalNAc(a1-3)]Gal(b1-4)GlcNAc(b1-6)GalNAc
Outline: as §1

[9] = target: Fuc(a1-3)[Gal(b1-4)]GlcNAc
Outline: as §1

[10] = target: Gal(a1-3)Gal(b1-4)GlcNAc(b1-2)Man
Outline: as §1

[11] = target: Gal(a1-4)Gal(b1-3)GlcNAc(b1-2)Man(a1-3)[Gal(a1-4)Gal(b1-3)GlcNAc(b1-2)Man(a1-6)]Man(b1-4)GlcNAc(b1-4)GlcNAc
Outline: as §1

Gal(a1-4)GlcNAc = target: Gal(a1-4)GlcNAc
Outline: as §1

Gal(b1-3)Gal(b1-4)GlcNAc = target: Gal(b1-3)Gal(b1-4)GlcNAc
Outline: as §1

[12] = target: Gal(b1-3)GlcNAc(b1-3)Gal(b1-4)GlcNAc(b1-2)[Gal(b1-3)GlcNAc(b1-3)Gal(b1-4)GlcNAc(b1-6)]Man(a1-6)[Gal(b1-3)GlcNAc(b1-3)Gal(b1-4)GlcNAc(b1-2)Man(a1-3)]Man(b1-4)GlcNAc(b1-4)[Fuc(a1-6)]GlcNAc
Outline: as §1

[13] = target: Gal(b1-3)[Fuc(a1-4)]GlcNAc(b1-2)Man(a1-3)[Gal(b1-3)[Fuc(a1-4)]GlcNAc(b1-2)Man(a1-6)]Man(b1-4)GlcNAc(b1-4)[Fuc(a1-6)]GlcNAc
Outline: as §1

Gal(b1-4)Glc = target: Gal(b1-4)Glc
Outline: as §1

[14] = target: Gal(b1-4)GlcNAc(b1-3)Gal(b1-3)GalNAc
Outline: as §1

[15] = target: Gal(b1-4)GlcNAc(b1-3)Gal(b1-3)GlcNAc
Outline: as §1

[16] = target: Gal(b1-4)GlcNAc(b1-3)Gal(b1-4)GlcNAc(b1-3)Gal(b1-4)GlcNAc(b1-2)Man(a1-3)[Gal(b1-4)GlcNAc(b1-3)Gal(b1-4)GlcNAc(b1-3)Gal(b1-4)GlcNAc(b1-2)Man(a1-6)]Man(b1-4)GlcNAc(b1-4)[Fuc(a1-6)]GlcNAc
Outline: as §1

[17] = target: Gal(b1-4)GlcNAc(b1-3)Gal(b1-4)GlcNAc(b1-3)Gal(b1-4)GlcNAc(b1-2)[Gal(b1-4)GlcNAc(b1-3)Gal(b1-4)GlcNAc(b1-3)Gal(b1-4)GlcNAc(b1-6)]Man(a1-6)[Gal(b1-4)GlcNAc(b1-3)Gal(b1-4)GlcNAc(b1-3)Gal(b1-4)GlcNAc(b1-2)Man(a1-3)]Man(b1-4)GlcNAc(b1-4)[Fuc(a1-6)]GlcNAc
Outline: as §1

[18] = target: Gal(b1-4)GlcNAc(b1-3)Gal(b1-4)GlcNAc(b1-3)Gal(b1-4)GlcNAc(b1-3)Gal(b1-4)GlcNAc(b1-3)Gal(b1-4)GlcNAc(b1-2)[Gal(b1-4)GlcNAc(b1-3)Gal(b1-4)GlcNAc(b1-3)Gal(b1-4)GlcNAc(b1-3)Gal(b1-4)GlcNAc(b1-3)Gal(b1-4)GlcNAc(b1-6)]Man(a1-6)[Gal(b1-4)GlcNAc(b1-3)Gal(b1-4)GlcNAc(b1-3)Gal(b1-4)GlcNAc(b1-3)Gal(b1-4)GlcNAc(b1-3)Gal(b1-4)GlcNAc(b1-2)Man(a1-3)]Man(b1-4)GlcNAc(b1-4)[Fuc(a1-6)]GlcNAc
Outline: as §1

Gal4S(b1-4)GlcNAc = target: Gal4S(b1-4)GlcNAc
Outline: as §1

Gal6P(b1-4)GlcNAc = target: Gal6P(b1-4)GlcNAc
Outline: as §1

Gal6S(b1-3)GlcNAc6S = target: Gal6S(b1-3)GlcNAc6S
Outline: as §1

GalNAc(b1-6)GalNAc = target: GalNAc(b1-6)GalNAc
Outline: as §1

GalNAc6S(b1-4)GlcNAc = target: GalNAc6S(b1-4)GlcNAc
Outline: as §1

B1: Nc3LysM-2 (protein)
chain: AHVLQARQSVSCDFATAANTGDTCASFAAAWGITEAAFAKLNPGVSCPGNLIAGSEYCVIGTVSTGAPTTTKAATTSTTPPTTTTTTKATTLSTSTTSVSPTGPSPQMPSITSTCNKFYQVQSGDGCWSIEQAQGVSASDFMAWNKAVDAQCDNLWLGYYVCVGVKGGSSPPPTTTTKPASSSAPTPQMPNTVSNCKKFHKVVSGDGCWAIEQAAGISASDFAKWNPYVDAACDNLWLGYYVCIGV
- glycan array binding signal (z-score) [1]: -0.746
- glycan array binding signal (z-score) (Fuc(a1-2)Gal(b1-3)GlcNAc): 0.966
- glycan array binding signal (z-score) [2]: -0.335
- glycan array binding signal (z-score) [3]: 0.735
- glycan array binding signal (z-score) [4]: -1.29
- glycan array binding signal (z-score) [5]: 2.21
- glycan array binding signal (z-score) [6]: -0.745
- glycan array binding signal (z-score) [7]: 2.78
- glycan array binding signal (z-score) [8]: -1.2
- glycan array binding signal (z-score) [9]: -0.073
- glycan array binding signal (z-score) [10]: -0.456
- glycan array binding signal (z-score) [11]: -0.185
- glycan array binding signal (z-score) (Gal(a1-4)GlcNAc): 0.991
- glycan array binding signal (z-score) (Gal(b1-3)Gal(b1-4)GlcNAc): -0.043
- glycan array binding signal (z-score) [12]: 2.73
- glycan array binding signal (z-score) [13]: 0.856
- glycan array binding signal (z-score) (Gal(b1-4)Glc): -0.252
- glycan array binding signal (z-score) [14]: -1.18
- glycan array binding signal (z-score) [15]: 0.13
- glycan array binding signal (z-score) [16]: 2.69
- glycan array binding signal (z-score) [17]: 5.8
- glycan array binding signal (z-score) [18]: 2.29
- glycan array binding signal (z-score) (Gal4S(b1-4)GlcNAc): -1.15
- glycan array binding signal (z-score) (Gal6P(b1-4)GlcNAc): -0.044
- glycan array binding signal (z-score) (Gal6S(b1-3)GlcNAc6S): -1.34
- glycan array binding signal (z-score) (GalNAc(b1-6)GalNAc): 0.877
- glycan array binding signal (z-score) (GalNAc6S(b1-4)GlcNAc): 0.893

From the supplement of paper PMC8728848
